The inhibition is the change of the read-out against control, counted positive when it falls.

Out of some 70,000 compounds screened, about 120 (0.17%) were called active. No stated cut-off is given here; in the data, active means inhibition above about 34%; inconclusive means no clear call, values can overlap the other calls; inactive means below about 11%. For the sample, actives were picked, then their nearest neighbours and some compounds at random.

In PubChem BioAssay AID624101 (Broad Institute, 2012) one finds inhibition data, which are given here for 65 molecules.

Chain of Isocitrate dehydrogenase [NADP] cytoplasmic (Homo sapiens) (O75874 whole entry R132H): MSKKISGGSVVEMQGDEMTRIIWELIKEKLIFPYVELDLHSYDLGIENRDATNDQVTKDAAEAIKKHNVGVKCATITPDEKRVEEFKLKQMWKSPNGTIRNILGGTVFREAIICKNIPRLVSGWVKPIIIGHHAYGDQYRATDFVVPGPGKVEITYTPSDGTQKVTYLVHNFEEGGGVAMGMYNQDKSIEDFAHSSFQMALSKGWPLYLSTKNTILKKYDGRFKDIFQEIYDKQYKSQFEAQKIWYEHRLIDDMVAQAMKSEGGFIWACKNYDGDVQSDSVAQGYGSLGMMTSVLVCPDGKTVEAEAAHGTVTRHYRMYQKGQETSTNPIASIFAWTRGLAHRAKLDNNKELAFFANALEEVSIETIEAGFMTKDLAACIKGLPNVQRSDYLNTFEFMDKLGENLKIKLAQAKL

The experiment addresses Isocitrate dehydrogenase [NADP] cytoplasmic (Homo sapiens) (UniProt O75874). In words: PubChem AID 624101.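 Further: 0% = DMSO and 100% = no enzyme.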 The settings on record: IDH1 R132H reductase, diaphorase/resazurin fluorescence, 60 min; at 10 µM; hits give high values. Background: The colour change of resazurin is a common sign of viable cells or microbes.
In the case of `C/C=C/c1ccc2c(c1)O[C@H](CN(C)C(=O)Cc1cccnc1)[C@@H](C)CN([C@H](C)CO)S2(=O)=O`, the inhibition was 9.7% (inactive).
Turning to `O=C(NCC[C@@H]1CC[C@H](NS(=O)(=O)c2cccc(F)c2)[C@H](CO)O1)c1cnccn1`, the inhibition was -0.0355% (inactive).
As for `COCC(=O)Nc1ccc2c(c1)[C@H]1C[C@H](CC(=O)OC)O[C@@H](CO)[C@H]1O2`, the figure is -0.0115% (inactive); as for `CN(C)CCCNC(=O)C[C@@H]1C=C[C@H](NC(=O)c2ccccc2F)[C@H](CO)O1`, 0.626% (inactive); as for `C/C=C/c1ccc2c(c1)O[C@H](CN(C)C(=O)Cc1ccncc1)[C@@H](C)CN([C@@H](C)CO)S2(=O)=O`, 37.6% (active).
For the molecule `CCCC(=O)Nc1ccc2c(c1)C(=O)N(C)C[C@H](OC)[C@@H](C)CN(C(C)=O)[C@H](C)CO2`, the inhibition is 0.373% (inactive).
As to `C[C@@H]1CN([C@@H](C)CO)S(=O)(=O)c2ccc(C#Cc3ccncc3)cc2O[C@@H]1CN(C)S(=O)(=O)c1ccccc1`, the inhibition was -0.653% (inactive).
In the case of `O=C(C[C@@H]1C=C[C@@H](NC(=O)c2ccccc2)[C@H](CO)O1)NCCc1ccncc1`, the inhibition was 0.0765% (inactive).
Next, `CO[C@H]1CN(C)C(=O)c2ccc(NC(=O)c3ccc4c(c3)OCO4)cc2OC[C@@H](C)NC[C@@H]1C`: 0.0335% (inactive); `COc1ccc(CNC(=O)C[C@@H]2CC[C@H](NC(=O)c3cccc(F)c3)[C@H](CO)O2)cc1`: 0.0345% (inactive).
As for `CN1CCN(C(=O)C[C@H]2C[C@@H]3c4cc(NC(=O)NC5CCCC5)ccc4O[C@@H]3[C@@H](CO)O2)CC1`, the figure is 0.0955% (inactive); as for `Cc1ccc(-c2cc(C(F)(F)F)n3nc(C(=O)NCCN4CCOCC4)c(Cl)c3n2)cc1`, -0.63% (inactive); as for `O=C(N[C@H]1CC[C@@H](CCNS(=O)(=O)c2ccccc2)O[C@@H]1CO)c1cnccn1`, -0.078% (inactive).
As for `COc1cccc(-c2cn(CC[C@H]3CC[C@H](NC(=O)CN(C)C)[C@H](CO)O3)nn2)c1`, the inhibition was -0.376% (inactive).
`COCCNC(=O)C[C@H]1C[C@H]2c3cc(NS(C)(=O)=O)ccc3O[C@H]2[C@H](CO)O1`: the inhibition was -0.133% (inactive).
As for `C[C@@H]1CN([C@H](C)CO)S(=O)(=O)c2ccc(-c3ccc(C(=O)N(C)C)cc3)cc2O[C@@H]1CN(C)C(=O)Nc1ccccc1F`, the figure is 0.371% (inactive); as for `CCC(=O)Nc1ccc2c(c1)C(=O)N(C)C[C@@H](OC)[C@H](C)CN(Cc1ccccc1C(=O)O)[C@@H](C)CO2`, -0.502% (inactive).
`C[C@H](CO)N1C[C@H](C)[C@H](CN(C)C(=O)C2CCOCC2)Oc2ncc(-c3ccccc3)cc2C1=O`: the inhibition is 0.163% (inactive).
Regarding `CO[C@@H]1CN(C)C(=O)c2ccc(NC(=O)C3CC3)cc2OC[C@H](C)N(C(=O)c2ccccc2)C[C@@H]1C`, the inhibition is 0.146% (inactive).
For the molecule `O=C(C[C@@H]1C[C@H]2c3cc(NC(=O)Nc4ccccc4F)ccc3O[C@H]2[C@@H](CO)O1)NC1CCCCC1`, the inhibition is -0.261% (inactive).
As for `CCCc1cn(CC[C@@H]2CC[C@@H](NS(=O)(=O)c3ccccc3Cl)[C@@H](CO)O2)nn1`, the figure is -0.18% (inactive); as for `CCCNC(=O)Nc1ccc2c(c1)C(=O)N(C)C[C@@H](OC)[C@@H](C)CN(C)[C@@H](C)CO2`, -0.291% (inactive).
For the molecule `O=C(C[C@@H]1CC[C@@H](NC(=O)C2CCOCC2)[C@H](CO)O1)Nc1ccc(-c2ccccc2)cc1`, the inhibition was 0.222% (inactive).
In the case of `O=C(N[C@@H]1CC[C@@H](CCNS(=O)(=O)c2ccccc2Cl)O[C@@H]1CO)c1ccccc1`, the inhibition was -0.485% (inactive).
With `O=C(N[C@@H]1CC[C@H](CCn2cc(C3CC3)nn2)O[C@H]1CO)c1cccnc1`, the inhibition was 0.0945% (inactive).
Turning to `C[C@H]1CN([C@@H](C)CO)C(=O)c2cc(-c3ccccc3F)cnc2O[C@H]1CN(C)C(=O)C1CCOCC1`, the inhibition is 0.288% (inactive).
On to `CN(C)C(=O)C[C@@H]1C[C@@H]2c3cc(NC(=O)c4ccc5c(c4)OCO5)ccc3O[C@@H]2[C@H](CO)O1`, for which the inhibition is -0.927% (inactive).
Take `Cc1ccc(S(=O)(=O)N[C@@H]2CC[C@H](CCn3cc(C4(O)CCCC4)nn3)O[C@H]2CO)cc1`: the inhibition is 0.172% (inactive).
In the case of `CO[C@H]1CN(C)C(=O)c2cc(NS(=O)(=O)c3ccc(C)cc3)ccc2OC[C@H](C)NC[C@H]1C`, the inhibition was 0.218% (inactive).
`CO[C@@H]1CN(C)C(=O)c2cc(NC(C)=O)ccc2OC[C@H](C)N(Cc2ccccc2F)C[C@@H]1C`: the inhibition is -0.198% (inactive).
As to `COc1ccc(-c2cnc3c(c2)C(=O)N([C@@H](C)CO)C[C@@H](C)[C@H](CN(C)C(=O)C2CCCCC2)O3)cc1`, the inhibition was -0.366% (inactive).
`O=C(C[C@@H]1C[C@@H]2c3cc(NC(=O)C4CCC4)ccc3O[C@@H]2[C@@H](CO)O1)NCc1ccccc1`: the inhibition is 0.171% (inactive).
For the molecule `CCCN(C)C[C@H]1Oc2cc(C#CCC(C)C)ccc2S(=O)(=O)N([C@H](C)CO)C[C@H]1C`, the inhibition was -4.36% (inactive).
On to `O=C(N[C@H]1CC[C@@H](CCNS(=O)(=O)c2ccc(F)cc2)O[C@@H]1CO)c1ccccn1`, for which the inhibition was 0.234% (inactive).
As to `O=C(C[C@H]1CC[C@@H](NC(=O)c2ccccc2)[C@@H](CO)O1)NCc1ccncn1`, the inhibition is -0.091% (inactive).
On to `CO[C@@H]1CN(C)C(=O)c2cc(NC(=O)Nc3cc(F)ccc3F)ccc2OC[C@H](C)N(C)C[C@@H]1C`, for which the inhibition was -0.288% (inactive).
For the molecule `Cc1ccc(-c2cnc3c(c2)C(=O)N([C@@H](C)CO)C[C@H](C)[C@H](CN(C)C(=O)c2cccnc2)O3)cc1`, the inhibition is -1.23% (inactive).
Next, `O=C(Nc1ccc2c(c1)OCO2)N[C@@H]1CC[C@H](CC(=O)N2CCN(c3ccccc3)CC2)O[C@@H]1CO`: -0.0065% (inactive); `CCCC#Cc1ccc2c(c1)O[C@@H](CN(C)CCC)[C@@H](C)CN([C@H](C)CO)S2(=O)=O`: -0.176% (inactive); `O=C(O)C[C@@H]1C[C@@H]2c3cc(NC(=O)NC4CCCC4)ccc3O[C@@H]2[C@H](CO)O1`: -0.0525% (inactive).
For the molecule `COc1ccc(NC(=O)N[C@H]2CC[C@H](CCn3cc(-c4ccccc4F)nn3)O[C@H]2CO)cc1`, the inhibition was -0.29% (inactive).
For `CO[C@H]1CN(C)C(=O)c2cc(NS(=O)(=O)c3ccccc3)ccc2OC[C@H](C)N(C(=O)NC(C)C)C[C@@H]1C`, the inhibition was 0.066% (inactive).
With `COCc1cn(CC[C@H]2CC[C@@H](NC(=O)Nc3ccc(OC)cc3)[C@@H](CO)O2)nn1`, the inhibition is 0.176% (inactive).
As for `CCCC(=O)Nc1ccc2c(c1)OC[C@H](C)N(CCC(F)(F)F)C[C@@H](C)[C@H](OC)CN(C)C2=O`, the inhibition was -0.114% (inactive).
On to `O=C(N[C@H]1CC[C@H](CCNS(=O)(=O)c2ccc(F)cc2)O[C@H]1CO)C1CCC1`, for which the inhibition was -0.096% (inactive).
Next, `CO[C@@H]1CN(C)C(=O)c2ccc(NS(C)(=O)=O)cc2OC[C@@H](C)N(C(=O)C2CCOCC2)C[C@@H]1C`: -0.272% (inactive); `CO[C@H]1CN(C)C(=O)c2cc(NC(=O)Nc3ccccc3)ccc2OC[C@@H](C)N(C(=O)Nc2c(C)noc2C)C[C@@H]1C`: -0.138% (inactive).
Turning to `O=C(N[C@H]1CC[C@@H](CCNS(=O)(=O)c2ccc(Cl)cc2)O[C@H]1CO)c1cccc(F)c1`, the inhibition is -0.0045% (inactive).
`COCC(=O)N(C)C[C@H]1Oc2cc(C#CC3CCCC3)ccc2S(=O)(=O)N([C@H](C)CO)C[C@@H]1C`: the inhibition was -1.42% (inactive).
`O=C(NCC[C@H]1CC[C@H](NC(=O)C2CC2)[C@@H](CO)O1)c1ccc(F)cc1`: the inhibition was 0.372% (inactive).
Consider `O=C(C[C@@H]1C=C[C@H](NC(=O)c2ccc3c(c2)OCO3)[C@H](CO)O1)NCc1ccc(Oc2ccccc2)cc1`, for which the inhibition is -0.347% (inactive).
Next, `Cc1noc(C)c1NC(=O)N(C)C[C@H]1Oc2ccc(NS(=O)(=O)c3ccc(Cl)cc3)cc2CC(=O)N([C@H](C)CO)C[C@@H]1C`: 0.108% (inactive).
Turning to `COCCNC(=O)C[C@H]1C=C[C@@H](NS(=O)(=O)c2ccc(C)cc2)[C@@H](CO)O1`, the inhibition is -0.16% (inactive).
Take `Cc1ccc(-c2ccc3c(c2)O[C@@H](CN(C)C(=O)CC2CC2)[C@@H](C)CN([C@@H](C)CO)S3(=O)=O)cc1`: the inhibition was -0.129% (inactive).
Next, `C/C=C/c1cnc2c(c1)C(=O)N([C@H](C)CO)C[C@H](C)[C@H](CN(C)C(=O)c1cccc(F)c1)O2`: 0.473% (inactive).
Next, `O=C(NCC[C@H]1CC[C@@H](NC(=O)C2CCCC2)[C@@H](CO)O1)c1cc(Cl)cc(Cl)c1`: -0.187% (inactive); `O=C(C[C@H]1C[C@@H]2c3cc(NC(=O)c4cccnc4)ccc3O[C@@H]2[C@H](CO)O1)NCc1ccccn1`: -0.419% (inactive); `CO[C@H]1CN(C)C(=O)c2cc(NC(=O)C3CC3)ccc2OC[C@H](C)N(C(=O)CN(C)C)C[C@H]1C`: 0.155% (inactive).
Next, `O=C(C[C@@H]1C[C@H]2c3cc(NC(=O)C4CCOCC4)ccc3O[C@H]2[C@@H](CO)O1)NCCN1CCCCC1`: -0.003% (inactive); `O=C(Nc1ccc2c(c1)[C@@H]1C[C@H](CC(=O)N3CCOCC3)O[C@@H](CO)[C@@H]1O2)C1CCOCC1`: -1% (inactive); `O=C(C[C@H]1CC[C@H](NC(=O)C2CCC2)[C@@H](CO)O1)Nc1nccs1`: 0.192% (inactive).
In the case of `O=C(C[C@@H]1CC[C@H](NC(=O)CN2CCOCC2)[C@@H](CO)O1)NCCc1ccccc1`, the inhibition was 0.1% (inactive).
As for `COc1cccc(C(=O)Nc2ccc3c(c2)OC[C@H](C)NC[C@H](C)[C@H](OC)CN(C)C3=O)c1`, the figure is -0.351% (inactive).
Turning to `CO[C@@H]1CN(C)C(=O)c2ccc(NS(C)(=O)=O)cc2OC[C@H](C)N(C(=O)C2CC2)C[C@H]1C`, the inhibition is -0.15% (inactive).
`CO[C@@H]1CN(C)C(=O)c2cc(NC(=O)C3CCOCC3)ccc2OC[C@H](C)N(Cc2cccnc2)C[C@H]1C`: the inhibition is -0.057% (inactive).
